PubChem BioAssay AID2530 (National Center for Advancing Translational Sciences (NCATS), 2010)
Records with an inconclusive call do not appear. Entries that show only a call come without a potency. Calls of active or inactive are those of the source. Calls come from the whole dose curve; as a rule, active = well fitted inhibition curve with a large enough effect; inconclusive = small, poorly fitted or top-dose-only effect; inactive = flat fitted curve, though single readings scatter.

biological target: Luciferin 4-monooxygenase (Photuris pensylvanica) (UniProt Q27757); experiment: Secondary Assay for Luciferase (Kinase-Glo TM) Inhibition Counterscreen; settings: Kinase-Glo luciferase enzyme, luminescence; series mostly up to 58.1 µM
Experimental: NIH Chemical Genomics Center [NCGC] Malcolm Walkinshaw, Hugh Morgan, Linda Gilmore University of Edinburgh, UK MLPCN Grant: 1 R03 MH085697-01 NCGC Assay Overview: Luciferase (Kinase-Glo, Promega Corporation) was assayed for its ability to generate light using ATP and luciferin as substrates. The ATP concentration in the assay (10 uM) was within the linear range of enzyme activity for the assay conditions used. This assay was used as an counter screen for human pyruvate kinase M2 isoform.
NCGC Assay Protocol Summary: Four uL of substrate mix (final concentration, 50 mM imidazole pH 7.2, 50 mM KCl, 7 mM MgCl2, 10 uM ATP, 0.01% Tween 20, 0.05% BSA) was dispensed into white 1536 well plates. Twenty-three nL of compound was delivered by a pin tool and 2 uL of luciferase detection mix (Kinase-Glo, Promega)) was added. Following 8-minute incubation at ambient temperature, luminescence was measured by a ViewLux (Perkin Elmer) at 5 seconds exposure/plate. Data were normalized to the controls for basal activity (DMSO only) and 100% inhibition (40 uM SIB 1757) and curve fitting was performed using Hill equation.
Potency is the fitted concentration of half-maximal effect.

Row | SMILES | Potency
1 | O=C(/C=C1\C(=O)Nc2ccccc21)/C=C1\C(=O)Nc2ccccc21 | inactive
2 | Cn1c2cc(S(C)=O)sc2c2cnn(Cc3cccc(N)c3)c(=O)c21 (stereo not given) | inactive
3 | O=C1CCc2cc(S(=O)(=O)Nc3cccc(Cl)c3)ccc2N1 | inactive
4 | O=C1C=CC(=O)N1c1cccc(-c2ccccc2)c1 | inactive
5 | CN=c1scc(-c2ccco2)n1/N=C/c1ccc(O)c(O)c1 | inactive
6 | O=C1CCc2cc(S(=O)(=O)Nc3cccc(C(F)(F)F)c3)ccc2N1 | inactive
7 | Cc1ccc(NS(=O)(=O)c2ccc3c(c2)n(C)c(=O)n3C)cc1C | inactive
8 | Cc1ccc(NS(=O)(=O)c2cc3c(cc2-c2ccco2)NC(=O)CO3)cc1C | inactive
9 | O=C1c2ccccc2C(=O)N1c1cccc2ccncc12 | inactive
10 | O=C1CCc2cc(S(=O)(=O)Nc3ccc(Cl)cc3)ccc2N1 | inactive
11 | O=C1c2ccccc2C(=O)N1c1ccncc1 | inactive
12 | O=C1CCc2cc(S(=O)(=O)Nc3ccccc3-c3ccccc3)ccc2N1 | inactive
13 | O=C(NC(=O)c1ccccc1)Nc1ccccn1 | 5.8 µM (active)
14 | Cc1ccc(NS(=O)(=O)c2ccc3c(c2)CCCC(=O)N3)cc1C | inactive
15 | Cc1nc(-c2ccc(C(=O)Nc3ccccc3F)cc2)cs1 | 11.6 µM (active)
16 | Cc1ccc(C(=O)/C=C/C(=O)c2ccc(C)cc2)cc1 | inactive
17 | COc1ccc2c(c1)c1ccc3c(c1n2C)C(=O)C=CC3=O | inactive
18 | CCNc1cccc(S(=O)(=O)N2CCN(S(=O)(=O)c3ccc4c(c3)OCCO4)CC2)c1 | inactive
19 | Cc1ccc(NS(=O)(=O)c2cc3c(cc2C)NC(=O)CO3)cc1C | inactive
20 | O=C(Nc1ccc(N2CCOCC2)cc1)c1cn2ccccc2n1 | 6.51 µM (active)

Row | SMILES | Potency
21 | O=C1c2ccccc2C(=O)N1c1cncc2ccccc12 | inactive
22 | O=C1c2ccccc2C(=O)N1Cc1ccccn1 | inactive
23 | O=C1c2ccccc2C(=O)N1c1cccnc1 | inactive
24 | Cc1ccc(NS(=O)(=O)c2ccc3ccccc3c2)cc1C | inactive
25 | O=C1c2ccccc2C(=O)N1c1cccc(Cl)c1 | inactive
26 | COc1ccc(NS(=O)(=O)c2ccc3c(c2)CCC(=O)N3)cc1 | inactive
27 | COc1cccc(NS(=O)(=O)c2ccc3c(c2)CCC(=O)N3)c1 | inactive
28 | CN=c1nc(-c2ccccc2)n(-c2ccccc2)s1 | inactive
29 | O=CN/C=C/c1cc(O)ccc1O | inactive
30 | O=C(Nc1cccc(O)c1)C(=O)Nc1ccccn1 | 20.6 µM (active)
31 | CC(=O)N1CCCc2cc(S(=O)(=O)Nc3ccc(C)c(C)c3)ccc21 | inactive
32 | Cc1ccc(OC2=NS(=O)(=O)c3ccccc32)cc1 | inactive
33 | CCOc1ccc(C(=O)O/N=C(\N)c2ccccn2)cc1 | 5.8 µM (active)
34 | Cc1ccc(NS(=O)(=O)c2ccc3c(c2)CCO3)cc1C | inactive
35 | Cc1ccc(C(=O)N2c3ccccc3CC2C)o1 (stereo not given) | 18.3 µM (active)
36 | Cc1ccc(NS(=O)(=O)c2ccc3c(c2)CCC(C)(C)O3)cc1C | inactive
37 | CCCCN1C(=O)c2ccccc2C1=O | inactive
38 | O=C1CCc2cc(S(=O)(=O)Nc3ccccn3)ccc2N1 | inactive
39 | Cc1ccc(NS(=O)(=O)c2ccc(-c3ccccc3)cc2)cc1C | inactive
40 | Cc1ccc(NS(=O)(=O)c2cc3c(cc2N2CCCCC2)NC(=O)CC3)cc1C | inactive
